According to the supplement of paper PMC10849652:
Of roughly 7,900 targets only a part is listed; those with a hit were picked by preference. About 0.6% of all pairs of compound and target were hits. Values without a mark were called inactive.

Key:
Assay in all cases: log2 fold change, soluble protein after heating vs DMSO (PISA); higher = thermal stabilisation; K562 cells, 10 uM, 30 min; active = over 0.2 and 3.5 SD of the protein, either way, in both replicates (recomputed)
[1] = compound: COC1=CC=C(C=C1)CN2C=CC3=C2C=C(C=C3)C(=O)NO
Method in brief: (§1)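 K562 cells at 2×10^6 cells/mL were exposed to 10 μM compound for 30 min, then aliquots were heated for 3 min across 48°C-58°C, pooled, and extracted in PBS containing 0.5% NP-40 at 4°C. The supernatant after 21,000xg for 90 min was taken as soluble protein and measured by TMTpro 16plex LC-MS/MS with channel sums equalised. Thermal stability is reported relative to control samples, with values from duplicates. Fold changes are given on a log2 scale.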

filanesib = compound: CON(C)C(=O)N1N=C(c2cc(F)ccc2F)S[C@@]1(CCCN)c1ccccc1 [filanesib]
Method in brief: as §1

zotarolimus = compound: CO[C@H]1C[C@@H]2CC[C@@H](C)[C@@](O)(O2)C(=O)C(=O)N2CCCC[C@H]2C(=O)O[C@H]([C@H](C)C[C@@H]2CC[C@H](n3cnnn3)[C@H](OC)C2)CC(=O)[C@H](C)/C=C(\C)[C@@H](O)[C@@H](OC)C(=O)[C@H](C)C[C@H](C)/C=C/C=C/C=C/1C [zotarolimus]
Method in brief: as §1

idasanutlin = compound: COc1cc(C(=O)O)ccc1NC(=O)[C@@H]1N[C@@H](CC(C)(C)C)[C@](C#N)(c2ccc(Cl)cc2F)[C@H]1c1cccc(Cl)c1F [idasanutlin]
Method in brief: as §1

alisertib = compound: COc1cc(Nc2ncc3c(n2)-c2ccc(Cl)cc2C(c2c(F)cccc2OC)=NC3)ccc1C(=O)O [alisertib]
Method in brief: as §1

[2] = compound: COc1cc2nc(-c3cc(F)ccc3O)nc(N[C@@H]3CNC[C@H]3C(C)(C)O)c2cc1OC
Method in brief: as §1

[3] = compound: COc1cccc2cc(-c3nc([C@H]4CC[C@H](C(=O)O)CC4)n4ncnc(N)c34)[nH]c12
Method in brief: as §1

lapatinib = compound: CS(=O)(=O)CCNCc1ccc(-c2ccc3ncnc(Nc4ccc(OCc5cccc(F)c5)c(Cl)c4)c3c2)o1 [lapatinib]
Method in brief: as §1

pictilisib = compound: CS(=O)(=O)N1CCN(Cc2cc3nc(-c4cccc5[nH]ncc45)nc(N4CCOCC4)c3s2)CC1 [pictilisib]
Method in brief: as §1

[4] = compound: CS(=O)(=O)c1ccc(-c2cnc(N)c(C(=O)Nc3ccccc3)n2)cc1
Method in brief: as §1

crizotinib = compound: C[C@@H](Oc1cc(-c2cnn(C3CCNCC3)c2)cnc1N)c1c(Cl)ccc(F)c1Cl [crizotinib]
Method in brief: as §1

[5] = compound: C[C@@H]1COCCN1C2=NC(=NC(=C2)C3(CC3)S(=O)(=O)C)C4=C5C=CNC5=CC=C4
Method in brief: as §1

[6] = compound: C[C@H](C1=CC=C(C=C1)C(=O)NC2=C3C=CNC3=NC=C2)N
Method in brief: as §1

duvelisib = compound: C[C@H](Nc1ncnc2nc[nH]c12)c1cc2cccc(Cl)c2c(=O)n1-c1ccccc1 [duvelisib]
Method in brief: as §1

gandotinib = compound: Cc1cc(Nc2cc(CN3CCOCC3)c3nc(C)c(Cc4ccc(Cl)cc4F)n3n2)n[nH]1 [gandotinib]
Method in brief: as §1

tozasertib = compound: Cc1cc(Nc2cc(N3CCN(C)CC3)nc(Sc3ccc(NC(=O)C4CC4)cc3)n2)n[nH]1 [tozasertib]
Method in brief: as §1

[7] = compound: Cc1cc(SCc2sc(-c3ccc(C(F)(F)F)cc3)nc2C)ccc1OCC(=O)O
Method in brief: as §1

doramapimod = compound: Cc1ccc(-n2nc(C(C)(C)C)cc2NC(=O)Nc2ccc(OCCN3CCOCC3)c3ccccc23)cc1 [doramapimod]
Method in brief: as §1

ispinesib = compound: Cc1ccc(C(=O)N(CCCN)[C@@H](c2nc3cc(Cl)ccc3c(=O)n2Cc2ccccc2)C(C)C)cc1 [ispinesib]
Method in brief: as §1

gefitinib = compound: COc1cc2ncnc(Nc3ccc(F)c(Cl)c3)c2cc1OCCCN1CCOCC1 [gefitinib]
Method in brief: as §1

Sequence of UniProt Q9NRR8 (Q9NRR8 whole entry, looked up): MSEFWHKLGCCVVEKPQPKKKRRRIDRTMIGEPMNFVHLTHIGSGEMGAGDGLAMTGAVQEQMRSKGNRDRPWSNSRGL
Sequence of UniProt Q6ZU80 (Q6ZU80 whole entry, looked up): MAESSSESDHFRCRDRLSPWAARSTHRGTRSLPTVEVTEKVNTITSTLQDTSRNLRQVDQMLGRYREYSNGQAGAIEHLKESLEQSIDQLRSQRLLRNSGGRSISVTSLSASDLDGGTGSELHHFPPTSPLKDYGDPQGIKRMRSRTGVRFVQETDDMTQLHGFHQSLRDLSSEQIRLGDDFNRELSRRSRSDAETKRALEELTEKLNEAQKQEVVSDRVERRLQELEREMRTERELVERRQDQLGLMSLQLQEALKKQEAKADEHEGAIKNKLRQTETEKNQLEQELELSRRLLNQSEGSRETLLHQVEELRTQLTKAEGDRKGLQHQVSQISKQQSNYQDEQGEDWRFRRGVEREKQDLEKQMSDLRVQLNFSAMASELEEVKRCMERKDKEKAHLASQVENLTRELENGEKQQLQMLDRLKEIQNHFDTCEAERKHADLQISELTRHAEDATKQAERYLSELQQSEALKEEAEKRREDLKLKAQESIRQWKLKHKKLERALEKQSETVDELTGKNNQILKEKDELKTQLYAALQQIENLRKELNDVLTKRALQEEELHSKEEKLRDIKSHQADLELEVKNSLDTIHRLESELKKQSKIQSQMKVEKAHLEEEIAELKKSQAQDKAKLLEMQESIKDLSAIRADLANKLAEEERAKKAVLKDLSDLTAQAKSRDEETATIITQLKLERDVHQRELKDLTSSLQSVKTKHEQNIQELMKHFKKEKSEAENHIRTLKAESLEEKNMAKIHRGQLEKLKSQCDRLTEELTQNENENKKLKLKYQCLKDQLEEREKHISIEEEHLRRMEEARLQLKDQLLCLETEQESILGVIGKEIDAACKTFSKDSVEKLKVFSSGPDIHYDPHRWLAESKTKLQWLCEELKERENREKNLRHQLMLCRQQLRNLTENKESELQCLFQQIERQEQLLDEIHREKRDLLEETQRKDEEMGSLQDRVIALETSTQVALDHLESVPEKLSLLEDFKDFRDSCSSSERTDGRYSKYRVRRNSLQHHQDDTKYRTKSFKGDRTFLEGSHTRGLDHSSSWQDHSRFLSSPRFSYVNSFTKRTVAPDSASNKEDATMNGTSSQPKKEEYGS
Sequence of UniProt O95628 (O95628 whole entry, looked up): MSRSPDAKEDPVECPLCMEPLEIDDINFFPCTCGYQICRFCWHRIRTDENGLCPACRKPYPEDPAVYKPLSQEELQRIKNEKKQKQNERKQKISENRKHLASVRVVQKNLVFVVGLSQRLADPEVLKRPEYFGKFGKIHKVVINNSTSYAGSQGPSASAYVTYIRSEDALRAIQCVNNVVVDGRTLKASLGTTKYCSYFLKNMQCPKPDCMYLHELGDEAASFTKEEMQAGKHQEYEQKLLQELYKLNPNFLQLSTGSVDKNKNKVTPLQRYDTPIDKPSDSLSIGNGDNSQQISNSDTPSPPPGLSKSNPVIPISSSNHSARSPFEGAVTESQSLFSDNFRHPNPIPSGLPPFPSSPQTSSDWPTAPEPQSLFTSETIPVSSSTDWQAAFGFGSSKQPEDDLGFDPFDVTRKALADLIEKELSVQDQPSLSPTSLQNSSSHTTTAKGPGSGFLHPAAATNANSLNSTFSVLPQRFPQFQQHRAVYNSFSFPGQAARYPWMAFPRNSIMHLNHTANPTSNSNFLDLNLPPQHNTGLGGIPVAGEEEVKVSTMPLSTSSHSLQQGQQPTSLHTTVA
Sequence of UniProt Q14790 (Q14790 whole entry, looked up): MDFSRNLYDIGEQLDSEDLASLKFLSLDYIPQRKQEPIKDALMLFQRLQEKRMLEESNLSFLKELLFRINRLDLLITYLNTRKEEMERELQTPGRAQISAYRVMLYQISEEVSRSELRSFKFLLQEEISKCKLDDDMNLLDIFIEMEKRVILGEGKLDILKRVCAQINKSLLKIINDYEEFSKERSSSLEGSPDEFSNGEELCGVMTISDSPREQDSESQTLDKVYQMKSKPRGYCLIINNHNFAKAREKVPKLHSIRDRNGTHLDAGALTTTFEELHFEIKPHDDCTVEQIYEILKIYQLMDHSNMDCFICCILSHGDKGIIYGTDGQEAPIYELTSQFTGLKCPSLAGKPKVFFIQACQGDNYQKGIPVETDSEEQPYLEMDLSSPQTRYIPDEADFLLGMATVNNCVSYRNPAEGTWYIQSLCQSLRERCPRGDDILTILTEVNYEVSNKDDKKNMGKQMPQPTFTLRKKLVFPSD
Sequence of UniProt Q2TAC2 (Q2TAC2 whole entry, looked up): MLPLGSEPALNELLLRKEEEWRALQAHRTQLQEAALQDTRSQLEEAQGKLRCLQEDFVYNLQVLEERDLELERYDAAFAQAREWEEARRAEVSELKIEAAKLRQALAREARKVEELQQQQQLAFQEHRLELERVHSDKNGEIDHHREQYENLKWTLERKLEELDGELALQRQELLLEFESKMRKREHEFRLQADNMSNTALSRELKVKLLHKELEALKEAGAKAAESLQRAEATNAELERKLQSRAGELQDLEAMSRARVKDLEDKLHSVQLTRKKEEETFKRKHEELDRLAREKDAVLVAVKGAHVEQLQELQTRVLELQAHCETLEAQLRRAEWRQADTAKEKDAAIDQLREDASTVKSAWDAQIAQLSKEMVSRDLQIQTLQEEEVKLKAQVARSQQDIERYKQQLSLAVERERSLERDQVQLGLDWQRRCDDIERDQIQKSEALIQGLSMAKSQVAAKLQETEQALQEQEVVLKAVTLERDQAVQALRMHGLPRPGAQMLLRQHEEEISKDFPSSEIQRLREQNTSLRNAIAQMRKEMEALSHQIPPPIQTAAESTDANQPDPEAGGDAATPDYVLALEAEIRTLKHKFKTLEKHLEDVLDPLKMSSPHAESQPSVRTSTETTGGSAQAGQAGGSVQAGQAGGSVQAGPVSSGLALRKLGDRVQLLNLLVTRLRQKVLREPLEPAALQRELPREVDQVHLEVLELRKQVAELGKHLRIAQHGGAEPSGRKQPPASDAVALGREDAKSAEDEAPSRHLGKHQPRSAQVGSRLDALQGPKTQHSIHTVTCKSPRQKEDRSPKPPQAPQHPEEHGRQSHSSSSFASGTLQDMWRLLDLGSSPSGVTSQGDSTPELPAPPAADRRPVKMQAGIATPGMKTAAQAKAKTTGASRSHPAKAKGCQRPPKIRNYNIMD
Sequence of UniProt Q9Y2V0 (Q9Y2V0 whole entry, looked up): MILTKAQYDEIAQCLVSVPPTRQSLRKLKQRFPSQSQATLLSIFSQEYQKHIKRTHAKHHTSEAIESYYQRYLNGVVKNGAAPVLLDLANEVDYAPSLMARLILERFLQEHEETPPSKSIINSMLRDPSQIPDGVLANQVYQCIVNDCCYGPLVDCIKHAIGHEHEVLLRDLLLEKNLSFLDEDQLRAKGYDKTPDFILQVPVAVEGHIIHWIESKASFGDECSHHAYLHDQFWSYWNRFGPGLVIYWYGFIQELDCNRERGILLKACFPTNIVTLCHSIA
Sequence of UniProt Q9UHN6 (Q9UHN6 whole entry, looked up): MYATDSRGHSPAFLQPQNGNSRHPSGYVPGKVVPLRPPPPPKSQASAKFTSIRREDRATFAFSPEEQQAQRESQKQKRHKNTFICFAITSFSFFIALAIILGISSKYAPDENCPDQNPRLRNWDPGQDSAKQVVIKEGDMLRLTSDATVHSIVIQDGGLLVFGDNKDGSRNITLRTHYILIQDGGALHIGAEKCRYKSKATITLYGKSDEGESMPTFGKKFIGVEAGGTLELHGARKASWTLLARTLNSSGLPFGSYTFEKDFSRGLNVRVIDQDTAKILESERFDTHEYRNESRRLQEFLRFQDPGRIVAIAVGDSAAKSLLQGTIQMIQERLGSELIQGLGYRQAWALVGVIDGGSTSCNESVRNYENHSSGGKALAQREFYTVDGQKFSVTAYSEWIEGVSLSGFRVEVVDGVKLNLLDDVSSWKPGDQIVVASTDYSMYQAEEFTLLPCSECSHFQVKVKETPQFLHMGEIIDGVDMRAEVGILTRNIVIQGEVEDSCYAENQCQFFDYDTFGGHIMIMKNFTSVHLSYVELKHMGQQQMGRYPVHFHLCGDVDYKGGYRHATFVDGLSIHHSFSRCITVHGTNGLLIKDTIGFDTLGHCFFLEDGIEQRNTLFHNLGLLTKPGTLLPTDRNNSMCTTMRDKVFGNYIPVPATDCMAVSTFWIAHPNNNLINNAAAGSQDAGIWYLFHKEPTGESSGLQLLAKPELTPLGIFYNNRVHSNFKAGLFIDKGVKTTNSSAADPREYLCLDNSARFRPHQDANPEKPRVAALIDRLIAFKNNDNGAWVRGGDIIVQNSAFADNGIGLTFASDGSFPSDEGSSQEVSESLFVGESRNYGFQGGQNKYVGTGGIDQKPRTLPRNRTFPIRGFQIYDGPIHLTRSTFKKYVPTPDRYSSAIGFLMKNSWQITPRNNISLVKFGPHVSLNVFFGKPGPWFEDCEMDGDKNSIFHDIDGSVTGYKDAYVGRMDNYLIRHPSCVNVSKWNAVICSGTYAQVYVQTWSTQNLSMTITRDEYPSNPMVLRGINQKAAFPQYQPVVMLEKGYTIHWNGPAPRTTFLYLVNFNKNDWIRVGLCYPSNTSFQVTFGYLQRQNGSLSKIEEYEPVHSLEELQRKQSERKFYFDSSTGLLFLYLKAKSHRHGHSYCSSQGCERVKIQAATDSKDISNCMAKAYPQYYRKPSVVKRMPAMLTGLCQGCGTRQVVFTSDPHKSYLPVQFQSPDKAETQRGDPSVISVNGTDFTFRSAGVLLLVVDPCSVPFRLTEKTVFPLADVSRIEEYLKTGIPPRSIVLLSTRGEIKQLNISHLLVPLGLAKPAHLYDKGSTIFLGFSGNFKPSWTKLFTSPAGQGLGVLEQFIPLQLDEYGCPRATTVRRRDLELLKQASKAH

Target	log2 fold change [1]	log2 fold change (filanesib)	log2 fold change (zotarolimus)	log2 fold change (idasanutlin)	log2 fold change (alisertib)	log2 fold change [2]	log2 fold change [3]	log2 fold change (lapatinib)	log2 fold change (pictilisib)	log2 fold change [4]	log2 fold change (crizotinib)	log2 fold change [5]	log2 fold change [6]	log2 fold change (duvelisib)	log2 fold change (gandotinib)	log2 fold change (tozasertib)	log2 fold change [7]	log2 fold change (doramapimod)	log2 fold change (ispinesib)	log2 fold change (gefitinib)
CDK8 (UniProt P49336)	0.03	0.008	-0.044	-0.136	-0.137	-0.105	-0.005	-0.047	0.038	-0.049	-0.029	0.033	0.248	-0.071	-0.13	-0.199	0.155	0.425 (active)	0.031	–
CRTC2 (UniProt Q53ET0)	-0.004	-0.019	–	0.086	0	-0.509 (active)	0.066	0.079	–	-0.02	-0.077	0.08	–	–	–	-0.057	–	0.062	0.012	-0.056
CNOT4 isoform 9 (UniProt O95628)	-0.018	–	-0.373 (active)	-0.334 (active)	0.018	0.106	0.019	-0.083	0.045	–	-0.094	–	0.484 (active)	-0.076	-0.059	-0.028	-0.086	0.274	-0.102	0.053
CCNC (UniProt P24863)	-0.198	0.013	-0.026	-0.156	-0.036	–	0.013	–	0.079	0.051	-0.004	0.027	0.247	0.044	-0.088	–	0.018	0.373 (active)	0.059	–
CRYM-AS1 (UniProt A6NIL9)	0.159	0.047	0.146	-0.364	0.037	–	-0.041	–	0.109	0.2	-0.077	-0.132	-0.08	-0.035	-0.299	-0.079	-0.024	-0.144	0.022	-0.16
CEP128 (UniProt Q6ZU80)	-0.269	0.031	-0.101	-0.103	0.677 (active)	0.076	-0.381	-0.198	–	0.093	0.056	–	0.157	0.183	–	0.041	-0.07	0.102	–	–
CASP8 isoform 9 (UniProt Q14790)	-0.087	-0.017	–	-0.086	-0.107	0.023	0.044	-0.028	0.127	0.007	-0.02	-0.013	–	0.104	-0.07	0.181	-0.007	0.072	-0.151	-0.153
CDC42SE1 (UniProt Q9NRR8)	-0.011	-0.049	0	-0.093	0.003	0.036	-0.168	-0.088	–	0	-0.099	0.16	-0.031	0.029	–	-0.106	-0.04	-0.06	-0.341	-0.025
CIR1 (UniProt Q86X95)	-0.022	0.247	-0.064	0.161	-0.081	-0.019	-0.024	0.078	-0.365	-0.039	0.03	-0.187	0.544 (active)	-0.114	0.295	0	0.015	0.092	-0.063	–
CEMIP2 (UniProt Q9UHN6)	-0.018	–	0.008	0.021	0.202	0.121	0.135	0.026	0.097	–	0.075	0.023	0.03	0.037	-0.129	0	-0.136	-0.144	-0.148	0.072
CCDC57 (UniProt Q2TAC2)	0.006	0.01	-0.081	–	0.013	-0.008	0.063	0.07	–	-0.026	0.06	0.065	0.139	–	–	0.04	–	-0.035	-0.034	0.009
C15orf41 (UniProt Q9Y2V0)	-0.057	-0.021	-0.096	-0.023	–	0.011	–	-0.018	0.047	0.057	-0.01	0.074	0.023	0.003	-0.027	0.1	-0.004	0.08	-0.2	–
